Screens as filed in PubChem BioAssay.
Rows were chosen to be rich in hits. Some 1.4% of all compounds tested hit in one or more screens of this group.
Smad3 inh = Smad3 (human) transcription factor binding inhibition; P84022; TR-FRET Smad3/Dy647-FoxH1 peptide binding, europium anti-His; inhibition, % at 25 µM; 0.29% of 88,000 active;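 active = compounds that reduce the energy-transfer binding signal between the protein and its labelled peptide by more than half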;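 note: 0% = Smad3 plus labelled peptide maximal FRET and 100% = peptide-only background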
Target sequence (P84022 whole entry, looked up): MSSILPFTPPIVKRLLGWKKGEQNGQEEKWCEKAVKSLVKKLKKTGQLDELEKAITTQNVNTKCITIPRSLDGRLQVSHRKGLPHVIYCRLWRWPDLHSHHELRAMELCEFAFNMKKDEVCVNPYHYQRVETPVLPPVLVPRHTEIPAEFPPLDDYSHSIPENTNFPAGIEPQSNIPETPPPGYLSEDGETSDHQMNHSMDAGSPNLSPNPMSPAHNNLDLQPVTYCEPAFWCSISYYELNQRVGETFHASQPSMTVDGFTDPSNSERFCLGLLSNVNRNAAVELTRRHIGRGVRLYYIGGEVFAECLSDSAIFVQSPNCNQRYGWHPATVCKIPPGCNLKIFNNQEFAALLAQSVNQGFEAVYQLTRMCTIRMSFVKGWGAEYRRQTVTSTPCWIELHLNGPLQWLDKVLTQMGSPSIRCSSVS
GALR2 antag = antagonists of human galanin receptor 2 (GALR2); inhibition, % at 4 µM; AID 828; GALR2-expressing cells, antagonist mode; 0.39% of 140,000 active; in the data active = inhibition above about 27%;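 note: cells stimulated with galanin 1-16 at roughly its EC80; 0% = agonist challenge control and 100% = basal control without agonist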
MT1-MMP txn act = activates MT1-MMP transcription. HT1080 MT1-MMP promoter luciferase reporter, luminescence, overnight; stronger effect = higher value. 0.16% of 86,000 active. activation factor at 10 µM;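 active = activation factor of at least 2 for MT1-MMP transcription at 10 µM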
S1P2 blocker = blocks the human S1P2 receptor; O95136; cell-based S1P2 antagonist assay, inhibition at 5 uM; inhibition, % at 5 µM; 0.21% of 97,000 active; AID 736; in the data active = inhibition above about 45%;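 note: CRE beta-lactamase reporter cells expressing human S1P2 stimulated with S1P; 0% = agonist at EC80 alone and 100% = agonist plus reference antagonist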
S1P2 agonist = agonists of human S1P2 receptor; 0.46% of 97,000 active; activation, % at 4.5 µM; S1P2-expressing cell line, agonist reporter read-out; AID 729; O95136; in the data active = activation above about 16%;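 note: 0% = vehicle low control and 100% = maximal reference agonist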
GALR2 ag = agonists of human galanin receptor 2 (GALR2); AID 803; activation, % (no concentration beside the values); 0.48% of 140,000 active; O43603; GALR2-expressing cells, agonist activation read-out; in the data active = activation above about 5%, passing the limit was not always enough;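 note: 0% = vehicle buffer wells and 100% = reference agonist at full effect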
An asterisk follows results filed as active; · = not tested or not shown; [ ] = remark or other dose.

SMILES	Smad3 inh	GALR2 antag	MT1-MMP txn act	S1P2 blocker	S1P2 agonist	GALR2 ag
COc1cc(C2SCCCCCCCCCCSC(c3ccc(O)c(OC)c3)SCCCCCCCCCCS2)ccc1O (centres undefined)	-10	·	·	·	·	·
Cc1ccc2nc3c(cc(C#N)c(=O)n3-c3nccs3)c(=O)n2c1	·	-22	1.1	·	·	27*
N#Cc1c(N)nc2c(c1-c1ccc3c(c1)OCO3)CCc1ccccc1-2	·	-10	·	·	·	4.9*
O=C(CCn1c(=O)oc2ccccc21)Nc1ccccc1	11	-14	1.3	6	0	7.9*
COc1ccccc1NC(=O)CN1CCC(n2c(C)nc3cc(F)ccc32)CC1	1	-16	1.2	-30	19*	4
Cc1ccc(S(=O)(=O)O[C@@H]2[C@@H]3OC(C)(C)O[C@@H]3O[C@@H]2[C@@H]2COC(C)(C)O2)cc1	48	·	·	·	·	·
COc1ccc(C(O)C(CN2CCOCC2)c2ccccc2)cc1F (centres undefined)	13	0	1.1	-4	0	0
Oc1c(C(O)(c2ccccc2)c2ccc3ccccc3c2O)ccc2ccccc12	18	·	·	·	·	·
O=C(Cc1sc(-c2ccccc2Cl)nc1-c1ccccc1)Nc1ccc(F)cc1	-16	-6	1.1	-11	-8	-2
c1ccc(Cn2nnc3c(NCc4ccc5c(c4)OCO5)nc(C4CC4)nc32)cc1	-11	0	1.2	-3	-6	-2
O=C(NCc1cccnc1)/C(=C/c1ccc(-c2ccc(Cl)cc2)o1)S(=O)(=O)c1ccccc1	·	24	·	54*	-5	1
CCOC(=O)C1=C(C)N(CCCC(=O)O)C(=O)NC1c1ccc2c(c1)OCO2 (centres undefined)	·	·	1.1	·	·	·
CC(C)OC(=O)c1c(N)n(CCCN2CCOCC2)c2nc3ccccc3nc12	19	0	1.1	-29	1	3
CCOCCSc1nc2c(c(-c3cccs3)c1C#N)CC/C2=C/c1cccs1	·	-3	·	·	·	5.1*
CC(C)CCSc1nc2c(c(=O)[nH]c(=O)n2C)n1CCCc1ccccc1	8	2	1.3	-11	-2	-3
O=[N+]([O-])c1ccc2c(N=Nc3ccc4ccccc4c3O)c(O)cc(S(=O)(=O)O)c2c1	72*	·	·	·	·	·
O=C(NC1=NCCS1)C1CC2CCC1C2 (centres undefined)	4	9	1.1	14	18*	-2
O=[N+]([O-])c1ccc(CSCc2ccc(Cl)cc2)cc1	4	·	·	·	·	·
NC(N)=NC(N)=Nc1ccc(C(=O)O)cc1	3	·	·	·	·	·
O=C1c2cccc([N+](=O)[O-])c2C(=O)N1c1ncn[nH]1	5	·	·	·	·	·
Nc1c(Br)cc2oc(-c3ccccc3)nc2c1Br	-4	-7	2*	·	·	1
COc1ccc(C2C=C(c3ccc(Cl)cc3)Nc3nc(NC(C)=O)nn32)cc1 (centres undefined)	4	22	1.1	21	-11	-2
CCOC(=O)c1ccccc1NC(=O)CSc1nc2ccccc2n1CC(=O)N1CCCC1	9	0	1	-61	32*	0
CCCOC(=O)c1ccc(NC(=O)c2cn(CC)c3nc(C)ccc3c2=O)cc1	61*[fluorescence artefact?]	-4	1	-4	-6	-3
Cc1ccc(N2CC(C(N)=O)CC2=O)cc1 (centres undefined)	51*	5	1.2	8	-1	0
SMILES	Smad3 inh	GALR2 antag	MT1-MMP txn act	S1P2 blocker	S1P2 agonist	GALR2 ag
Cc1nc(NCc2ccc3c(c2)OCO3)c2nnn(Cc3ccccc3)c2n1	3	-4	1.1	·	·	6.8*
COC(=O)C1=C(C)OC(N)=C(C#N)C1c1ccccc1 (centres undefined)	3	1	1.1	1	-4	-1
COC(=O)C1=CN(C)C=C(C(=O)OC)C1c1ccccc1Cl	12	-10	1.1	-24	23*	16*
Cc1cccn2c(=O)c3cc(C(=O)NCCN4CCOCC4)c(=N)n(CCc4ccccc4)c3nc12	-1	-29	1.2	-32	39*	7.9*
CCOC(=O)c1nc(S(C)(=O)=O)ncc1Cl	-7	36*	0.9	24	-6	-2
CCc1nc(NCCCCCO)c2nnn(Cc3ccccc3F)c2n1	0	-13	1.2	-37	0	-3
Cc1ccc(Cn2c(=N)c(C(=O)NCc3ccco3)cc3c(=O)n4ccccc4nc32)cc1	19	-4	1.3	-29	24*	6.8*
CCn1c2ccc(Cl)cc2c2nc3ccccc3nc21	11	5	1.1	-39	43*	0
C/C=C(/C)C(=O)OC1c2c(ccc3ccc(=O)oc23)OC(C)(C)C1OC(C)=O (centres undefined)	6	-2	1.2	-5	20*	0
COC(=O)[C@@]1(Cc2ccccc2)C=C[C@@H](C)N1C	·	·	1	·	·	·
Cc1ccc(OCC(=O)Nc2ccc(O)c(C(=O)O)c2)cc1C	8	0	0.8	-11	-6	2
O=C(O)[C@@H]1[C@H](C(=O)O)[C@@H]2C(=O)C=C[C@H]1N2Cc1ccccc1	8	·	·	·	·	·
OC[C@@H]1O[C@H](n2cnc3c(/C=C(\O)c4ccccc4)ncnc32)[C@H](O)[C@H]1O	2	·	·	·	·	·
O=[N+]([O-])c1ccc(O)c(/C=N/Nc2ccccn2)c1	·	20	·	·	·	6.2*
COc1cc(-c2nnc(COC(=O)c3c4c(nc5ccccc35)CCCC4)o2)cc(OC)c1OC	·	-2	·	-21	43*	-1
O=C(N/N=C/c1ccc2c(c1)CCC2)c1ccccc1O	-8	·	·	·	·	·
COc1ccccc1N=c1oc2cc(O)ccc2cc1C(=O)NCC1CCCO1 (centres undefined)	7	-15	1.1	-16	16	29*
CCCOc1ccc(Cn2c(=O)oc3ccc(C)cc32)cc1OC	·	4	0.9	9	29*	0
CN(C)CC(CN(C)C)c1ccccn1	0	·	·	·	·	·
COc1ccc(/C=N/NC(=O)O)cc1	12	·	·	·	·	·
CCOC(=O)c1ccc(NC(=O)CN2C(=O)CCC2=O)cc1	6	-1	1	-14	1	-3
CC(=O)[C@H]1CC[C@@H]2[C@]1(C)CC=C1[C@@]23C=C[C@@]2(C[C@H](O)CC[C@@]12C)[C@H](C(=O)O)[C@@H]3C(=O)O	36	·	·	·	·	·
COc1ccc(C(C)=O)cc1CSc1nc2ccccc2c(=O)n1-c1ccccc1	·	-13	·	·	·	5.0*
COc1ccc(/C=N/n2cnnc2SCCO)cc1OC	·	-21	1.1	-29	19*	0
CC(C)(C)NC(=O)CSC(=Nc1ccc(F)cc1)NC#N	4	-1	1.1	-4	24*	-2
SMILES	Smad3 inh	GALR2 antag	MT1-MMP txn act	S1P2 blocker	S1P2 agonist	GALR2 ag
COc1ccc(C2=CC(c3ccc(Cl)cc3)n3cnnc3N2)cc1OC (centres undefined)	14	38*	1.3	·	·	-2
O=C(/C=C/c1ccco1)Nc1ccccn1	·	-4	·	·	·	0
CN(C)CCOC(=O)c1ccc(N)cc1	25	·	·	·	·	·
CCc1ccc(NC(=O)C2(c3ccccc3)CC2(Cl)Cl)cc1 (centres undefined)	·	5	·	4	25*	-2
O=C1c2ccccc2C(=O)c2c(NC3CCCCC3)ccc(Nc3ccc(S(=O)(=O)O)cc3)c21	-1	·	·	·	·	·
Cn1c(-c2c(N)n(C3CCCC3)c3nc4ccccc4nc23)nc2ccccc21	0	21	1.1	93*	-15	0
